Results filed as inconclusive are left out. Activity calls are given as the source filed them. Calls follow the shape of the dose curve; as a rule, active = well fitted inhibition curve with a large enough effect; inconclusive = small, poorly fitted or top-dose-only effect; inactive = flat fitted curve, though single readings scatter.
Columns and labels:
[1] = qHTS for identification of novel therapeutic agents for treatment of microphthalmiaassociated transcription factor (MiT) renal cell carcinoma (RCC) (AID 1963991); settings: CellTiter-Glo, 48 h, stronger effect = lower value;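 also: curves scaled with 100% = DMSO viability and 0% = empty wells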
In short: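 UOK109/UOK124/UOK145 (TFE3 fusions, three partners); 500 cells/well; MIPE v4.0, 1912 cpds, 11 conc.; 48 h, 37 C; CellTiter-Glo, 15 min RT; lum. Norm.: DMSO 100%, empty 0%.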

[2] = qHTS profiling for inhibitors of Plasmodium falciparum proliferation (AID 504749); also: nearly all actives have a fitted effect of over 60% in size; also: potency is read from the fitted curve at half-maximal effect;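 as to activity, negative = inhibition: 0% = DMSO vehicle and full inhibition = artemisinin control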; settings: P. falciparum in erythrocytes, SYBR Green DNA, 72 h
In short: (§1)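 Quantitative HTS: compounds pinned into medium, infected erythrocytes added (0.3% parasitemia, 2.5% hematocrit), 72 h culture at 37 C under 5% CO2. Saponin/Triton lysis with SYBR Green I, overnight RT, then fluorescence read.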

3D7 = test: as above; settings: P. falciparum in erythrocytes, SYBR Green DNA, 72 h; series mostly up to 28.7 µM
In short: as §1

7G8 = test: as above; settings: P. falciparum in erythrocytes, SYBR Green DNA, 72 h; series mostly up to 28.7 µM
In short: as §1

AA1029 = test: as above; settings: P. falciparum in erythrocytes, SYBR Green DNA, 72 h; series mostly up to 28.7 µM
In short: as §1

AS120 = test: as above; settings: P. falciparum in erythrocytes, SYBR Green DNA, 72 h; series mostly up to 28.7 µM
In short: as §1

ATS189 = test: as above; settings: P. falciparum in erythrocytes, SYBR Green DNA, 72 h; series mostly up to 28.7 µM
In short: as §1

ATS95 = test: as above; settings: P. falciparum in erythrocytes, SYBR Green DNA, 72 h; series mostly up to 28.7 µM
In short: as §1

C2A = test: as above; settings: P. falciparum in erythrocytes, SYBR Green DNA, 72 h; series mostly up to 28.7 µM
In short: as §1

CP185 = test: as above; settings: P. falciparum in erythrocytes, SYBR Green DNA, 72 h; series mostly up to 28.7 µM
In short: as §1

[3] = TFE3-RCC UOK109 viability, measured here: UOK109 Z-AUC
[4] = TFE3-RCC viability, measured here: UOK124 Z-AUC
[5] = TFE3-RCC viability, measured here: UOK145 Z-AUC
[6] = at 28.7 µM (top of the series), parasite line A
[7] = at 28.7 µM (top of the series), parasite line B
[8] = at 12.8 µM (top of the series), parasite line A
[9] = at 12.8 µM (top of the series), parasite line B

O=C(O)c1cccnc1Nc1cccc(C(F)(F)F)c1
0.463: z-score [1, 5]
inactive: activity, negative = inhibition [2, 6] 8.39% | activity, negative = inhibition [2, 7] 13.5% | Potency (3D7) | Potency (7G8) | Potency (AA1029) | Potency (AS120) | Potency (ATS189) | Potency (ATS95) | Potency (C2A) | Potency (CP185)
0.327: z-score [1, 3]
0.739: z-score [1, 4]

CCOc1cc(CC(=O)N[C@@H](CC(C)C)c2ccccc2N2CCCCC2)ccc1C(=O)O
0.688: z-score [1, 4]
0.737: z-score [1, 5]
0.724: z-score [1, 3]
inactive: activity, negative = inhibition [2, 8] 4.74% | activity, negative = inhibition [2, 9] 10.7% | Potency (3D7) | Potency (7G8) | Potency (AA1029) | Potency (AS120) | Potency (ATS189) | Potency (ATS95) | Potency (C2A) | Potency (CP185)

COc1cc2c(cc1OC)C1CC(=O)C(CC(C)C)CN1CC2 (stereo not given)
inactive: activity, negative = inhibition [2, 6] 3.41% | activity, negative = inhibition [2, 7] 0.311% | Potency (3D7) | Potency (7G8) | Potency (AA1029) | Potency (AS120) | Potency (ATS189) | Potency (ATS95) | Potency (C2A) | Potency (CP185)
0.853: z-score [1, 3]
0.758: z-score [1, 5]
0.433: z-score [1, 4]

CNC[C@@H](O)[C@@H](O)[C@H](O)[C@H](O)CO
0.899: z-score [1, 5]
1.02: z-score [1, 3]
inactive: activity, negative = inhibition [2, 6] 7.09% | activity, negative = inhibition [2, 7] 5.8% | Potency (3D7) | Potency (7G8) | Potency (AA1029) | Potency (AS120) | Potency (ATS189) | Potency (ATS95) | Potency (C2A) | Potency (CP185)
0.532: z-score [1, 4]

Cc1cccc(C)c1OCC(=O)N[C@@H](Cc1ccccc1)[C@@H](O)C[C@H](Cc1ccccc1)NC(=O)[C@H](C(C)C)N1CCCNC1=O
active: Potency ([2]; parasite line A) 8.91 µM | Potency ([2]; parasite line B) 5.01 µM | Potency (3D7) 7.08 µM | Potency (7G8) 0.794 µM | Potency (AA1029) 3.55 µM | Potency (AS120) 1.41 µM | Potency (ATS189) 3.98 µM | Potency (ATS95) 3.98 µM | Potency (C2A) 11.2 µM | Potency (CP185) 10 µM

Oc1ccc(OCc2ccccc2)cc1
1.26: z-score [1, 5]
1.11: z-score [1, 3]
inactive: activity, negative = inhibition [2, 8] -21.7% | activity, negative = inhibition [2, 9] -19.8% | Potency (7G8) | Potency (AA1029) | Potency (AS120) | Potency (ATS189) | Potency (ATS95) | Potency (C2A) | Potency (CP185)
0.685: z-score [1, 4]

O=C(NC(Cc1cc(=O)[nH]c2ccccc12)C(=O)O)c1ccc(Cl)cc1 (stereo not given)
inactive: activity, negative = inhibition [2, 6] 1.94% | activity, negative = inhibition [2, 7] -14.9% | Potency (3D7) | Potency (7G8) | Potency (AA1029) | Potency (AS120) | Potency (ATS189) | Potency (ATS95) | Potency (C2A) | Potency (CP185)

Cc1nc(Nc2ncc(C(=O)Nc3c(C)cccc3Cl)s2)cc(N2CCN(CCO)CC2)n1
active: Potency (7G8) 5.62 µM | Potency (AS120) 12.6 µM
inactive: activity, negative = inhibition [2, 7] -17.2%

CCCCC(CC)COC(=O)C(C#N)=C(c1ccccc1)c1ccccc1 (stereo not given)
inactive: Potency (C2A)
active: Potency ([2]; parasite line A) 11.2 µM | Potency (7G8) 10 µM

CCOC(=O)c1c(C)n(C)c2ccc(O)cc12
inactive: activity, negative = inhibition [2, 6] 15.4% | activity, negative = inhibition [2, 7] 20.5% | Potency (3D7) | Potency (7G8) | Potency (AA1029) | Potency (AS120) | Potency (ATS189) | Potency (ATS95) | Potency (C2A) | Potency (CP185)

Reference: PubChem BioAssay (NCATS)
